A selection: hits, their analogues and other compounds. The true share with any hit is near 4.1%.
DAX1 inh-1 – blocks DAX1 repression of SF-1 activated StAR promoter. HEK293T StAR-luciferase reporter, SF-1/DAX-1 repression relief. inhibition, % at 6.8 µM. 1.1% of 370,000 active. AID 652010;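 active = inhibition above the mean over all tested compounds plus 3 SD, cut at about 3.6% in these data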;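 also: higher inhibition means more luminescence from relief of DAX-1 repression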
ssDAF-12 act – S. stercoralis DAF-12 activation, primary screen; HEK293 ssDAF-12/GRIP1 lit1-tk-luc reporter, luminescence; % of 3 µM dafachronic acid response; activation, % at 6.8 µM; 1% of 370,000 active;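 active = activation above the mean over all tested compounds plus 3 SD, cut at about 0.9% in these data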
hcDAF-12 act – activators of H. contortus DAF-12 nuclear receptor | AID 652067 | 1.4% of 370,000 active | HEK293 hcDAF-12 lit1-tk-luc reporter, luminescence; 0% DMSO, 100% Δ7-dafachronic acid | activation, % at 6.8 µM;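 active = activation above the mean of all tested compounds plus 3 SD, cut at about 5.5% in these data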
hgDAF12 agonist – activates the H. glycines DAF-12 receptor ligand-binding domain | HEK293 GAL4-hgDAF12 UAS-luciferase reporter, agonist luminescence; normalized to butyrate control | activation, % at 6.8 µM | 1.8% of 370,000 active;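 active = activation above a cutoff set at the mean of all screened compounds plus 3 SD, cut at about 10% in these data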
DAX1 inh-2 – inhibits human nuclear receptor DAX1. P51843. HEK293 Gal4-DAX1 luciferase reporter, luminescence. inhibition, % at 6.75 µM. 0.99% of 340,000 active. AID 504766;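 active = inhibition above the mean over all tested compounds plus 3 SD, cut at about 4.2% in these data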;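 also: inhibition shows as a rise in luminescence from relieved DAX1 repression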
Target sequence (P51843 207-470 limits assumed): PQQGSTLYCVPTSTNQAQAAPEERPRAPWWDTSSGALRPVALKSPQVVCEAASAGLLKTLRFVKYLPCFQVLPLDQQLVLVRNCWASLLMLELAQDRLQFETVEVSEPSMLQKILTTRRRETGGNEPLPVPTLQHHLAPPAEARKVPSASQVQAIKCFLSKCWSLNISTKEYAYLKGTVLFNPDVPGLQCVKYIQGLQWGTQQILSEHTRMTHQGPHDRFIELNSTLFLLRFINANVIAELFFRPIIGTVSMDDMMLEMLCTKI
LXR ag – LXR-beta agonism as hcDAF-12 counter-screen; shares compounds with hcDAF-12 act; activation, % at 6.8 µM; HEK293 Gal4-LXR tk-luc reporter, luminescence, 24 h; normalized: DMSO 0%, positive control 100%; 3,400 tested, under 10 active;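 active = mean percent activation of the reporter above a cutoff set as the average over tested compounds plus their standard deviation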
hcDAF12 ag – confirmation of H. contortus DAF-12 agonists; shares compounds with hcDAF-12 act; HEK293 hcDAF-12 lit1-tk-luc reporter, luminescence; % of Δ7-dafachronic acid response; activation, % at 6.8 µM; 61% of 3,400 active;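 active = mean activation across triplicate tests above the threshold derived from the earlier primary screen, cut at about 5.5% in these data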
A number is an active result; 0 = inactive; - = no result given.

SMILES	DAX1 inh-1	ssDAF-12 act	hcDAF-12 act	hgDAF12 agonist	DAX1 inh-2	LXR ag	hcDAF12 ag
COc1ccc(C(=O)/C=C/Nc2ccccn2)c(OC)c1	0	0	0	0	-	-	-
Cc1nn(-c2cccc(C(F)(F)F)c2)c(Cl)c1/C=N/Nc1cccc(C(=O)O)c1	3.7	0	10.5	13.2	0	0	9.5
O=C(CCc1nnc(Cc2c[nH]c3ccccc23)o1)NCCC1CCCCO1 (stereo not given)	0	0	6.8	0	0	0	0
CC1=CC(c2ccc(Cl)cc2)n2ncnc2N1 (stereo not given)	0	0	0	0	0	-	-
Cc1ccc(NC(=S)Nc2ccccn2)cc1C	0	1.8	8.6	12.8	-	0	10.8
COc1cccc(/C=C/C(=O)Nc2cccc(C(C)=O)c2)c1OC	0	0	0	0	0	-	-
O=C(NCC(c1ccco1)N1CCN(c2ccccc2)CC1)c1cccs1 (stereo not given)	0	0	0	0	0	-	-
COc1ccc(-n2c(SCC(=O)NCC3CCCO3)nc3c([nH]c4ccccc43)c2=O)cc1OC (stereo not given)	0	0	8.1	10.4	0	0	0
Cc1ccc(OCc2cc(C(=O)N3CCN(C)C[C@@H]3c3ccccc3)no2)cc1C	0	0	0	0	0	-	-
COc1ccccc1C(=O)NC(=S)NNC(=O)c1sc2ccccc2c1Cl	0	0	0	0	0	-	-
O=C(NC(=S)Nc1nc2c(s1)CSc1ccccc1-2)c1ccccc1	0	0	7.1	0	0	0	7.6
CCOc1ccc(NC(=O)CSc2nc3c([nH]c4ccccc43)c(=O)n2C)cc1	0	0	9.8	0	0	0	6.2
CCOc1ccccc1NC(=O)CNC(=O)N1CC(=O)Nc2ccccc21	0	0	7.0	0	0	0	0
c1ccc(-n2nnc3c(N4CCOCC4)ncnc32)cc1	0	0	7.2	0	0	0	6.3
O=C(O)c1ccc(N=NN2CCCC2)cc1	0	0	0	0	0	-	-
COc1ccc(CNC(=O)CC[C@H]2O[C@@H](n3cnc4c(NC(=O)c5ccccc5)ncnc43)[C@H](O)[C@@H]2O)cc1	0	0	0	0	-	-	-
O=C(c1cc2cc(F)ccc2[nH]1)N1CCc2ccccc21	0	1.9	16.2	13.2	5.0	0	9.2
O=C(Nc1nnc(SCC(=O)N2CCCc3ccccc32)s1)c1ccccc1	0	0	8.0	0	0	0	0
Cc1ccc2nc(NC(=S)NC(=O)c3cccs3)sc2c1	0	0.9	7.2	11.2	0	0	15.4
C[C@@H](NC(=O)C[C@H]1CC[C@H]2[C@@H](COc3ccc(NC(=O)Nc4ccccc4)cc3C(=O)N2C)O1)c1ccccc1	0	0	0	0	-	-	-
COc1cccc(CC2(CO)CCCN(Cc3ccc(CO)o3)C2)c1 (stereo not given)	0	0	0	0	0	-	-
CCC[C@H]1CN(Cc2cccnc2)C(=O)[C@@H]1CC(=O)Nc1ccc(Br)cc1	0	0	0	0	0	-	-
O=S1(=O)c2ccc(N3CCSCC3)cc2Oc2ccccc2CN1Cc1cn(Cc2ccc(Cl)cc2)nn1	0	0	0	0	-	-	-
COc1ccccc1-c1noc(-c2ccncc2)n1	0	0	0	0	0	-	-
CCOc1ccc(Br)cc1CNCCN1CCOCC1	0	0	12.9	0	0	0	0
SMILES	DAX1 inh-1	ssDAF-12 act	hcDAF-12 act	hgDAF12 agonist	DAX1 inh-2	LXR ag	hcDAF12 ag
Nc1ncnc2c1ncn2Cc1ccccc1	0	0	0	0	0	-	-
Nc1cccc(CCc2nc3cc4ccccc4cc3[nH]2)c1	0	0	12.1	12.5	0	0	8.7
COc1ccccc1C(=O)NNC(=O)C1CCN(C(=O)OC(C)(C)C)CC1	0	0	7.1	0	0	0	0
COc1ccc2nc(N=Nc3ccc(O)c4ccccc34)sc2c1	0	0	12	0	0	0	0
CN1C[C@@H]2[C@@H]3C(=O)N(C)C(=O)[C@@H]3[C@](Cc3ccccc3)(C1=O)N2C(=O)c1ccccc1	0	0	0	0	0	-	-
CCOc1ccc(-n2nc3cc(C)c(N)cc3n2)cc1	0	1.8	7.5	11.7	0	0	8.8
COC(=O)c1[nH]c2ccc(C)cc2c1NC(=O)NC1CCCCC1	0	0	0	0	0	-	-
Cc1ccc(NCC(=O)c2ccccc2)cc1Cl	0	0	7.7	0	0	0	0
Cc1ccc(-c2cc(-c3ccc(F)cc3)n[nH]2)c(O)c1	0	4.8	20	18	12	0	18
CCc1c(C)nc(SCC(=O)c2cccs2)c(C#N)c1C	0	0	8.2	0	0	0	8.7
CC(=O)c1ccc(NC(=O)c2onc(C)c2Cl)cc1	0	0	7.8	0	0	0	6.4
CC(=O)c1c(CC(=O)O)[nH]n(-c2nc3ccccc3s2)c1=O	0	0	6.6	0	0	0	0
O=C(CSCc1ccccc1)N=Nc1c(O)[nH]c2ccccc12	0	0	0	0	0	-	-
Cc1cc(C)n(-c2ccc(NC(=O)C3CCN(Cc4ccccn4)CC3)cc2)n1	0	0	0	0	0	-	-
COc1ccc(N2CCOCC2)c(NC(=O)c2cccs2)c1	0	0	0	0	0	-	-
O=C(CSc1ccc2c(c1)OCCO2)Nc1ccc2c(c1)OCO2	-	-	-	-	0	-	-
O=C(NCc1ccccc1Cl)C1CCCN(c2nc3ccccc3o2)C1 (stereo not given)	0	0	0	0	-	-	-
O=C1C(C=NCc2ccco2)=C(O)c2ccccc21	0	1.4	13	15	4.3	0	12
CCOc1ccccc1C(=O)NCC(=O)Nc1ccc(-c2ccccc2)cc1	0	0	6.6	0	0	0	0
COC(=O)C1=C(C)N(Cc2cccc(C(F)(F)F)c2)C(=NCC2CC2)NC1c1ccccc1C(F)(F)F (stereo not given)	0	0	0	0	-	-	-
C/C(=N/N=C(/C)c1cccs1)c1cccs1	0	1.1	8.3	15.7	6.1	0	11.0
O=C(CSc1nnc2ccccn12)N1CCc2ccccc21	0	0	7.3	13	0	0	5.7
NC(=O)NC(CC(=O)OCC(=O)Nc1nnc(-c2ccccc2)o1)c1ccc(Cl)cc1 (stereo not given)	0	0	0	0	0	-	-
Cc1ccc(C)n1-c1ccc(-c2ccnc(N)n2)cc1	0	0	0	0	0	-	-
CC(CCN1CCC(C(O)(c2ccccc2)c2ccccc2)CC1)Oc1cccc(Br)c1 (stereo not given)	0	0	0	0	-	-	-
COC(=O)[C@@]12C[C@@H](CC(=O)N3CCOCC3)C(=O)N(Cc3ccc4c(c3)OCO4)C1=CCC(C)(C)C2	0	0	0	0	-	-	-
Cn1c(=O)c2c(nc(SCCN3CCOCC3)n2Cc2ccc(F)cc2)n(C)c1=O	0	0	7.8	0	4.4	0	7.5
Cc1nn2c3ccccc3nc2c2ccccc12	0	0	7.5	0	0	0	7.1
